# Test results as given in PubChem BioAssay (EPA / NIEHS).
# Activity calls are given as the source filed them. The calls were made as follows: active = hit-call score of the fitted dose curve at least 0.9, where 1 is the maximum; inactive = score below 0.9.
# Legend:
# Settings in all cases: mRNA level, 48 h; actives raise or lower the signal
# [1] = read-out: ATP-citrate lyase (ACLY), ACLY (gene 47); test: LTEA_HepaRG_ACLY: Life Technologies and Expression Analysis (LTEA) Assay for ATP-citrate lyase (ACLY) using HepaRG (AID 2283466)
# How it was run: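 ACLY expression changes in human HepaRG liver cells are quantified by qRT-PCR after 48 h exposure to test chemicals (maximum 100 uM, half-log steps). Values are fitted in both directions relative to 0.5% DMSO vehicle.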
# [2] = read-out: Peroxisomal acyl-coenzyme A oxidase 1 (ACOX1) gene, ACOX1 (gene 51); test: LTEA_HepaRG_ACOX1: Life Technologies and Expression Analysis (LTEA) Assay for Peroxisomal acyl-coenzyme A oxidase 1 (ACOX1) gene using HepaRG (AID 2283467)
# How it was run: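 Human HepaRG hepatic cultures, 48 h treatment with test chemicals up to 100 uM. ACOX1 expression read by qRT-PCR relative to 0.5% DMSO vehicle.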
# [3] = read-out: Alkaline Phosphatase, Placental (ALPP) gene, ALPP (gene 250); test: LTEA_HepaRG_ALPP: Life Technologies and Expression Analysis (LTEA) Assay for Alkaline Phosphatase, Placental (ALPP) gene using HepaRG (AID 2283468);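 as to AC50: differentiated human HepaRG liver cells in serum-free induction medium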
# How it was run: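 ALPP transcript level, measured by qRT-PCR and normalized to three housekeeping genes (ACTB, GAPDH, POLR2A), after 48 h dosing of differentiated HepaRG in serum-free induction medium. Top concentration 100 uM with half-log dilutions (8 points, 0.5% DMSO, duplicates); bidirectional fitting relative to DMSO.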
# [4] = read-out: Bcl-2 (BAD) gene, BAD (gene 572); test: LTEA_HepaRG_BAD: Life Technologies and Expression Analysis (LTEA) Assay for Bcl-2 (BAD) gene using HepaRG (AID 2283469)
# How it was run: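 Activity values reflect up- or down-regulation of BAD mRNA in human HepaRG hepatic cells treated 48 h in serum-free medium, with eight-point half-log dosing capped at 100 uM and 0.5% DMSO vehicle.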
# [5] = read-out: adenosine kinase (ADK) gene, ADK (gene 132); test: LTEA_HepaRG_ADK: Life Technologies and Expression Analysis (LTEA) Assay for adenosine kinase (ADK) gene using HepaRG (AID 2283471)
# How it was run: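 ADK expression quantified by qRT-PCR, normalised to three housekeeping genes, after 48 h exposure of HepaRG cells to eight concentrations (top 100 uM, half-log steps, duplicate, 0.5% DMSO). Up- or down-regulation fitted relative to vehicle.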
# [6] = read-out: Alpha-fetoprotein (AFP) gene, AFP (gene 174); test: LTEA_HepaRG_AFP: Life Technologies and Expression Analysis (LTEA) Assay for Alpha-fetoprotein (AFP) gene using HepaRG (AID 2283472)
# How it was run: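 qRT-PCR (Fluidigm TaqMan) readout of AFP transcript, normalized to three housekeeping genes, fitted bidirectionally against 0.5% DMSO baseline. HepaRG cells received chemicals for 48 h in serum-free induction medium, top concentration 100 uM, half-log steps.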
# [7] = read-out: BCL2L11 (gene 10018); test: LTEA_HepaRG_BCL2L11: Life Technologies and Expression Analysis (LTEA) Assay for Bcl-2 (BCL2L11) gene using HepaRG (AID 2283473)
# How it was run: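 BCL2L11 transcript levels are measured by Fluidigm qRT-PCR, normalized to three housekeeping genes. HepaRG cultures were plated 48 h, then treated 48 h with test chemical (top 100 uM, half-log, 0.5% DMSO vehicle); curves were fitted bidirectionally against DMSO.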
# [8] = read-out: Apolipoprotein A-V (APOA5) gene, APOA5 (gene 116519); test: LTEA_HepaRG_APOA5: Life Technologies and Expression Analysis (LTEA) Assay for Apolipoprotein A-V (APOA5) gene using HepaRG (AID 2283474)
# How it was run: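 APOA5 transcript levels were quantified by qRT-PCR, normalized to three housekeeping genes, after 48 h chemical treatment of HepaRG cells (8 points, 100 uM maximum, half-log steps, 0.5% DMSO). Curves fitted in both directions against vehicle.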
# [9] = read-out: Apoptosis regulator Bcl-2 (Homo sapiens) (UniProt P10415); test: LTEA_HepaRG_BCL2: Life Technologies and Expression Analysis (LTEA) Assay for Bcl-2 gene using HepaRG (AID 2283475);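 also: BCL2 transcript by TaqMan qRT-PCR normalised to ACTB GAPDH and POLR2A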
# How it was run: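 qRT-PCR read-out (Fluidigm TaqMan) of BCL2 transcript, normalised to three housekeeping genes, after 48 h chemical exposure of HepaRG cells; 8-point half-log series, top 100 uM, 0.5% DMSO vehicle. Gain or loss of signal fitted relative to DMSO baseline.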
# [10] = read-out: Caspase-3 (Homo sapiens) (UniProt P42574); test: LTEA_HepaRG_CASP3: Life Technologies and Expression Analysis (LTEA) Assay for cysteine-aspartic acid protease (CASP3) using HepaRG (AID 2283477)
# How it was run: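 Expression of CASP3 was quantified by TaqMan qRT-PCR against three housekeeping genes (ACTB, GAPDH, POLR2A), bidirectionally versus 0.5% DMSO. HepaRG cultures received compounds in duplicate, top 100 uM with half-log steps, for 48 h in serum-free induction medium.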
# [11] = read-out: cysteine-aspartic acid protease (CASP8), CASP8 (gene 841); test: LTEA_HepaRG_CASP8: Life Technologies and Expression Analysis (LTEA) Assay for cysteine-aspartic acid protease (CASP8) using HepaRG (AID 2283480)
# How it was run: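 Concentration-response in duplicate up to 100 uM (half-log steps, 0.5% DMSO) on differentiated HepaRG cultures for 48 h. Expression change of CASP8 mRNA is determined by TaqMan qRT-PCR with housekeeping-gene normalization.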
# [12] = read-out: Cytochrome P450 (CYP2B6), CYP2B6 (gene 1555); test: LTEA_HepaRG_CYP2B6: Life Technologies and Expression Analysis (LTEA) Assay for Cytochrome P450 (CYP2B6) using HepaRG (AID 2283481)
# How it was run: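 CYP2B6 transcript level quantified by qRT-PCR against three housekeeping genes, fitted bidirectionally relative to DMSO. HepaRG cultures received chemicals for 48 h, 8-point half-log series from 100 uM in 0.5% DMSO, duplicate wells, serum-free induction medium.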
# [13] = read-out: Cytochrome P450 2C19 (Homo sapiens) (UniProt P33261); test: LTEA_HepaRG_CYP2C19: Life Technologies and Expression Analysis (LTEA) Assay for CYP2C19 using HepaRG (AID 2283482)
# How it was run: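 CYP2C19 transcript levels by qRT-PCR, normalized to three housekeeping genes, in HepaRG cells after 48 h chemical exposure. Eight-point half-log series topping at 100 uM, 0.5% DMSO vehicle. Increases and decreases both fitted against DMSO.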
# [14] = read-out: CYP2C8 (gene 1558); test: LTEA_HepaRG_CYP2C8: Life Technologies and Expression Analysis (LTEA) Assay for CYP2C8 using HepaRG (AID 2283483)
# How it was run: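 This is a transcriptional endpoint in HepaRG cultures: 48 h exposure, highest concentration 100 uM. CYP2C8 mRNA is quantified by TaqMan qRT-PCR.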
# [15] = read-out: CYP2C9 (gene 1559); test: LTEA_HepaRG_CYP2C9: Life Technologies and Expression Analysis (LTEA) Assay for CYP2C9 using HepaRG (AID 2283484)
# How it was run: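 Eight-point concentration-response (highest 100 uM, half-log dilutions) in HepaRG cells for 48 h; CYP2C9 expression by qRT-PCR normalized to ACTB, GAPDH, POLR2A. Bidirectional fit, DMSO baseline.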
# [16] = read-out: CYP2E1 (gene 1571); test: LTEA_HepaRG_CYP2E1: Life Technologies and Expression Analysis (LTEA) Assay for CYP2E1 using HepaRG (AID 2283485)
# How it was run: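 CYP2E1 transcript was measured by TaqMan qRT-PCR in human HepaRG cultures after 48 h chemical exposure (top 100 uM, half-log steps, 0.5% DMSO vehicle). Housekeeping-gene normalization; gain or loss fitted relative to DMSO baseline.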
# [17] = read-out: Bcl-2 (BID) gene, BID (gene 637); test: LTEA_HepaRG_BID: Life Technologies and Expression Analysis (LTEA) Assay for Bcl-2 (BID) gene using HepaRG (AID 2283476)
# How it was run: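 HepaRG, 48 h exposure, 8-pt half-log series, top 100 uM, 0.5% DMSO vehicle, duplicates. Readout: BID mRNA by TaqMan qRT-PCR; housekeeping-normalized; bidirectional curve fit vs DMSO baseline.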
# [18] = read-out: Cytochrome P450 (CYP1A2), CYP1A2 (gene 1544); test: LTEA_HepaRG_CYP1A2: Life Technologies and Expression Analysis (LTEA) Assay for Cytochrome P450 (CYP1A2) using HepaRG (AID 2283479)
# How it was run: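 CYP1A2 transcript measured by TaqMan qRT-PCR against three housekeeping genes after 48-hour chemical exposure of HepaRG cells. Eight-point half-log series topping at 100 uM in 0.5% DMSO, duplicates; gain or loss fitted relative to vehicle.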
# [19] = read-out: Cytochrome P450 (CYP24A1), CYP24A1 (gene 1591); test: LTEA_HepaRG_CYP24A1: Life Technologies and Expression Analysis (LTEA) Assay for Cytochrome P450 (CYP24A1) using HepaRG (AID 2283478)
# How it was run: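 mRNA of CYP24A1 quantified by TaqMan qRT-PCR (ACTB/GAPDH/POLR2A normalization) after 48 h chemical exposure of HepaRG cells, top concentration 100 uM, half-log steps, 0.5% DMSO vehicle, duplicates. Curves fitted bidirectionally against DMSO baseline.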
# Apoptosis regulator Bcl-2 (Homo sapiens), sequence (P10415 whole entry, looked up): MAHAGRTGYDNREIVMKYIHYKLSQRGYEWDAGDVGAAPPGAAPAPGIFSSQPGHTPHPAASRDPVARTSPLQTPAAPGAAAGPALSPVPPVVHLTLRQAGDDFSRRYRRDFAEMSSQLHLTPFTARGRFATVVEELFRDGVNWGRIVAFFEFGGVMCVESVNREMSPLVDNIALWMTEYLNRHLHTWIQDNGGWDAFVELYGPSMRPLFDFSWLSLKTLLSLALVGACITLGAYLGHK
# Cytochrome P450 2C19 (Homo sapiens), sequence (P33261 whole entry, looked up): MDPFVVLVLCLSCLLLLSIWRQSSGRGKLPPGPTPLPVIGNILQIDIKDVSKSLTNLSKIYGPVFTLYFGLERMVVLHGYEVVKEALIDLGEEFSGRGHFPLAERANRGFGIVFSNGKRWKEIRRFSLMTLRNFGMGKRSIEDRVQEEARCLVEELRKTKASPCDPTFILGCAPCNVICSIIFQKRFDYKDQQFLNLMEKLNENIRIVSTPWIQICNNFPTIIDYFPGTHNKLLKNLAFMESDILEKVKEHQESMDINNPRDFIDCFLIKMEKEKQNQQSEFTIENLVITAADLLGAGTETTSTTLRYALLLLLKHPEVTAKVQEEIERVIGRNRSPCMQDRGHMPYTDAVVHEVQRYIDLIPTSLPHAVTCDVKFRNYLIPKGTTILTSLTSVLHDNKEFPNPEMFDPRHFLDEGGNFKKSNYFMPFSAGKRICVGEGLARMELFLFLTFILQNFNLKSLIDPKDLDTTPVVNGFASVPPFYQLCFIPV
# Caspase-3 (Homo sapiens), sequence (P42574 whole entry, looked up): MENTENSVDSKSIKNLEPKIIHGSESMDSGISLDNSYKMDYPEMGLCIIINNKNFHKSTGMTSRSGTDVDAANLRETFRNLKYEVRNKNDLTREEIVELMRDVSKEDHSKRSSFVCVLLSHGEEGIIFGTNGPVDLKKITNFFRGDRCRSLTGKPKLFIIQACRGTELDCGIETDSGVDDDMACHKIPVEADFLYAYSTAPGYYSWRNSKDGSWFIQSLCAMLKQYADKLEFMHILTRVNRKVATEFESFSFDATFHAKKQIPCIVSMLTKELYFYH
compound,measurement,setting,value
Cn1c(-c2ccccc2)cc(-c2ccccc2)[n+]1C,outcome,[1],inactive
same,AC50,[2],21.2 µM (active)
same,AC50,[3],50 µM (active)
same,outcome,[4],inactive
same,AC50,[5],82.1 µM (active)
same,AC50,[6],39.5 µM (active)
same,outcome,[7],inactive
same,AC50,[8],63.8 µM (active)
same,AC50,[9],13.3 µM (active)
same,AC50,[10],50 µM (active)
same,AC50,[11],89.2 µM (active)
same,AC50,[12],11.3 µM (active)
same,AC50,[13],50 µM (active)
same,AC50,[14],13.5 µM (active)
same,AC50,[15],19.5 µM (active)
same,AC50,[16],24.5 µM (active)
CCNP(=S)(OC)O/C(C)=C/C(=O)OC(C)C (centres undefined),AC50,[1],67 µM (active)
same,outcome,[2],inactive
same,outcome,[3],inactive
same,outcome,[4],inactive
same,outcome,[5],inactive
same,outcome,[6],inactive
same,outcome,[8],inactive
same,outcome,[9],inactive
same,outcome,[17],inactive
same,outcome,[10],inactive
same,AC50,[18],18 µM (active)
same,outcome,[11],inactive
same,AC50,[12],5.19 µM (active)
same,AC50,[13],8.66 µM (active)
same,AC50,[14],12.9 µM (active)
same,outcome,[15],inactive
same,AC50,[16],34.8 µM (active)
C=C(C)CN(CC)c1c([N+](=O)[O-])cc(C(F)(F)F)cc1[N+](=O)[O-],outcome,[1],inactive
same,outcome,[2],inactive
same,outcome,[3],inactive
same,outcome,[4],inactive
same,outcome,[5],inactive
same,outcome,[6],inactive
same,outcome,[7],inactive
same,outcome,[8],inactive
same,outcome,[9],inactive
same,outcome,[10],inactive
same,AC50,[18],33 µM (active)
same,outcome,[11],inactive
same,AC50,[12],23.6 µM (active)
same,AC50,[13],50 µM (active)
same,outcome,[14],inactive
same,outcome,[15],inactive
same,AC50,[16],87.9 µM (active)
CC(C)=CC1C(C(=O)OCc2coc(Cc3ccccc3)c2)C1(C)C (centres undefined),outcome,[1],inactive
same,outcome,[2],inactive
same,outcome,[3],inactive
same,outcome,[4],inactive
same,outcome,[5],inactive
same,outcome,[6],inactive
same,outcome,[8],inactive
same,outcome,[9],inactive
same,outcome,[17],inactive
same,outcome,[10],inactive
same,outcome,[11],inactive
same,AC50,[12],20.1 µM (active)
same,AC50,[13],15.5 µM (active)
same,outcome,[14],inactive
same,outcome,[15],inactive
same,AC50,[16],39.1 µM (active)
CSC(=O)c1c(C(F)F)nc(C(F)(F)F)c(C(=O)SC)c1CC(C)C,AC50,[1],77.9 µM (active)
same,outcome,[2],inactive
same,AC50,[3],49.8 µM (active)
same,outcome,[4],inactive
same,outcome,[5],inactive
same,AC50,[6],49.8 µM (active)
same,outcome,[7],inactive
same,outcome,[8],inactive
same,AC50,[9],49.8 µM (active)
same,outcome,[10],inactive
same,outcome,[18],inactive
same,outcome,[11],inactive
same,AC50,[12],11.8 µM (active)
same,AC50,[13],12.2 µM (active)
same,AC50,[14],11.5 µM (active)
same,AC50,[15],87 µM (active)
same,AC50,[16],53.7 µM (active)
CCOc1nc(F)cc2nc(S(=O)(=O)Nc3c(Cl)cccc3Cl)nn12,outcome,[1],inactive
same,outcome,[2],inactive
same,outcome,[3],inactive
same,outcome,[4],inactive
same,AC50,[5],41.3 µM (active)
same,AC50,[6],25.3 µM (active)
same,outcome,[8],inactive
same,outcome,[9],inactive
same,outcome,[10],inactive
same,outcome,[19],inactive
same,outcome,[18],inactive
same,outcome,[11],inactive
same,outcome,[13],inactive
same,outcome,[14],inactive
same,outcome,[15],inactive
same,AC50,[16],20.3 µM (active)
